Measurements published in PubChem BioAssay (Tox21).
Results filed as inconclusive are left out. Calls of active or inactive are those of the source. Unless noted, calls come from the whole dose curve; as a rule, active = well fitted curve in the direction sought with a large enough effect in the repeat runs; inconclusive = weak or mixed curves; inactive = no such curve, though single readings can be large; an effect the other way counts as inactive or inconclusive.

Assays:
[1] = molecular target: Estrogen receptor beta (Homo sapiens) (UniProt Q92731); experiment: qHTS assay to identify small molecule agonists of the estrogen receptor beta (ER-beta) signaling pathway (AID 1259377; active = well fitted activation curve with a large enough effect in the signal ratio in the repeat runs, not every such curve was filed as active; the % refers to the signal ratio)
Summary of the method: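 ER-beta-UAS-bla HEK293T cells in medium with 2% charcoal-stripped FBS were exposed to compounds for 16 h at 37C. Beta-lactamase reporter activity was read as fluorescence after 2 h with LiveBLAzer B/G FRET substrate at room temperature.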

[2] = molecular target: Estrogen receptor beta (Homo sapiens) (UniProt Q92731); experiment: qHTS assay to identify small molecule antagonists of the estrogen receptor beta (ER-beta) signaling pathway (AID 1259378; active = well fitted inhibition curve with a large enough effect in the signal ratio in the repeat runs, not every such curve was filed as active; the % refers to the signal ratio)
Summary of the method: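 ER-beta-UAS-bla HEK293T (GripTite) cells in 2% charcoal-stripped FBS medium were preincubated 6 hr at 37C, dosed with compound, then stimulated with 1 nM E2 (final) for 16 hr; beta-lactamase reporter read by B/G FRET fluorescence after 2 hr substrate loading.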

[3] = qHTS assay to identify small molecule agonists of the androgen receptor (AR) signaling pathway in the presence of an antagonist - cell viability counter screen (AID 1259379);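 note: MDA-kb2 human breast cancer cells carrying an MMTV luciferase reporter; series mostly up to about 92 µM; nearly all actives have a fitted effect of over 25% in size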
Summary of the method: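 In MDA-kb2 cells (human breast carcinoma, MMTV-luciferase), compounds at 15 concentrations plus 3.0uM nilutamide; 16 hr, 37C, 0% CO2; CellTiter-Fluor fluorescence read for viability.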

[4] = qHTS assay to identify small molecule agonists of the estrogen receptor beta (ER-beta) signaling pathway - cell viability counter screen (AID 1259380); note: nearly all actives have a fitted effect of over 30% in size
Summary of the method: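 Viability of ER-beta-UAS-bla HEK293T cells was determined by CellTiter-Glo luminescence following 16 hr treatment with test compounds at 37C.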

[5] = molecular target: Estrogen receptor (Homo sapiens) (UniProt P03372); experiment: qHTS assay to identify small molecule agonists of the estrogen receptor alpha (ER-alpha) signaling pathway in the presence of an antagonist (AID 1259383; calls by dose curve; note: top concentration of the series differs between compounds; nearly all actives have a fitted effect of over 15% in size)
Summary of the method: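 In VM7Luc4E2 cells, 4,000 per well, compounds at 15 concentrations were co-incubated 22hr at 37C with 10.0nM final ICI-182,780. Luminescence from the stably transfected 4×ERE-luciferase reporter was recorded 30min after ONE-Glo addition.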

[6] = qHTS assay to identify small molecule agonists or antagonists of the thyroid stimulating hormone receptor (TSHR) signaling pathway - wild type cell line counter screen (AID 1259384; calls by dose curve)
Summary of the method: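 Wild-type HEK293 cells were plated 18 h at 37 C/5% CO2, pin-dosed with compound plus Ro20-1724 medium, held 30 min at room temperature, then given cAMP-d2 and anti-cAMP-cryptate; fluorescence was read after 1 h. Fifteen concentrations, triplicate.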

[7] = molecular target: Thyrotropin receptor (Homo sapiens) (UniProt P16473); experiment: qHTS assay to identify small molecule antagonists of the thyroid stimulating hormone receptor (TSHR) signaling pathway (AID 1259385; calls by dose curve; note: nearly all actives have a fitted effect of over 20% in size)
Summary of the method: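 TSHR-HEK293 cells were plated and held 18 h at 37C/5% CO2, then given compound plus Ro20-1724 and stimulated with TSH at 1.5 ng/mL final. After 30 min at room temperature, cAMP was detected with cAMP-d2/anti-cAMP-cryptate (1 h) by fluorescence.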

[8] = qHTS assay to identify small molecule agonists of the estrogen receptor alpha (ER-alpha) signaling pathway in the presence of an antagonist - cell viability counter screen (AID 1259386);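 note: series mostly up to about 92 µM; cells exposed to compounds for 22 h at 37 °C before the viability read; nearly all actives have a fitted effect of over 30% in size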
Summary of the method: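 Fluorescent CellTiter-Fluor viability signal from VM7Luc4E2 cells, with the reagent added during the final hour of a 22hr compound exposure at 37C in the presence of 10.0nM ICI-182,780.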

[9] = molecular target: Progesterone receptor (Homo sapiens) (UniProt P06401); experiment: qHTS assay to identify small molecule agonists of the progesterone receptor (PR) signaling pathway (AID 1346784; calls by dose curve; note: nearly all actives have a fitted effect of over 30% in size; note: potency is the fitted concentration of half-maximal effect)
Summary of the method: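 PR-UAS-bla HEK 293T cells (beta-lactamase reporter under UAS) in 2% charcoal-stripped FBS, dosed with 23 nL compound after 6 hr, incubated 16hr at 37C. LiveBLAzer B/G FRET substrate added, fluorescence read after 2 hours.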

[10] = molecular target: Progesterone receptor (Homo sapiens) (UniProt P06401); experiment: qHTS assay to identify small molecule antagonists of the progesterone receptor (PR) signaling pathway (AID 1346795; active = well fitted inhibition curve with a large enough effect in the signal ratio in the repeat runs, not every such curve was filed as active; the % refers to the signal ratio)
Summary of the method: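 PR-UAS-bla HEK293T cells with beta-lactamase reporter under UAS control, in 2% charcoal-stripped FBS, treated with compounds plus 1 nM promegestone (R5020, final) for 16 hr at 37C. Read-out: FRET beta-lactamase substrate fluorescence after 2 hr at room temperature.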

[11] = qHTS assay to identify small molecule antagonists of the progesterone receptor (PR) signaling pathway - cell viability counter screen (AID 1346798); note: nearly all actives have a fitted effect of over 50% in size; note: potency is the fitted concentration of half-maximal effect; for activity change, negative = cytotoxicity: series mostly up to about 92 µM
Summary of the method: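 PR-UAS-bla HEK293T cells, 3,000/well in 2% charcoal-stripped FBS medium, dosed with compounds plus R5020 agonist and incubated 16 h at 37C. Viability then measured in the same wells by CellTiter-Glo luminescence after 30 min at RT.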

[12] = qHTS assay to identify small molecule antagonists of the TGF-beta/Smad signaling pathway - cell viability counter screen (AID 1346824); note: nearly all actives have a fitted effect of over 50% in size
Summary of the method: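 SBE-bla HEK 293T cells were plated overnight at 37 C, then given compounds in DMSO plus TGF-beta1 (added as 0.25 ng/mL solution) for 5 hr. After the bla read, CellTiter-Glo was added to the same wells and luminescence read after 30 min at room temperature.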

[13] = qHTS assay to identify small molecule agonists of the TGF-beta/Smad signaling pathway - cell viability counter screen (AID 1346829); note: top concentration of the series differs between compounds; nearly all actives have a fitted effect of over 45% in size
Summary of the method: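 In parallel with the Smad reporter read, viability of HEK 293T cells stably carrying SBE-bla is quantified by ATP luminescence following 5 hr compound treatment.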

[14] = qHTS assay to identify small molecule agonists of the TGF-beta/Smad signaling pathway (AID 1346859; active = well fitted activation curve with a large enough effect in the signal ratio in the repeat runs, not every such curve was filed as active; the % refers to the signal ratio; note: series mostly up to about 77 µM)
Summary of the method: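 SBE-bla HEK293T cells plated overnight, then compound exposure for 5 h at 37 C. Beta-lactamase reporter read with LiveBLAzer B/G FRET substrate after 2 h at room temperature, fluorescence at 405 nm excitation, 460/530 nm emission.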

[15] = Human pregnane X receptor (PXR) small molecule agonists, qHTS cell viability counter screen (AID 1346977); note: nearly all actives have a fitted effect of over 50% in size
Summary of the method: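 PXR-Luc HepG2 cells (2,000/well, 5% charcoal-stripped FBS) preincubated 5 hr, then exposed to compounds 24 hr at 37 C. Viability read in the same wells by CellTiter-Fluor fluorescence, reagent added at 23 hr, 1 hr incubation.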

[16] = qHTS assay to identify small molecule antagonists of the estrogen receptor beta (ER-beta) signaling pathway - cell viability counter screen (AID 1259382); note: series mostly up to about 92 µM; nearly all actives have a fitted effect of over 55% in size
Summary of the method: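 Tox21 10K library tested in qHTS format on ER-beta-bla HEK293T cells stimulated with 1nM E2; 16 hr treatment at 37C. Same-well CellTiter-Glo luminescence served as the cell viability measure.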

[17] = molecular target: Thyrotropin-releasing hormone receptor (Homo sapiens) (UniProt P34981); experiment: qHTS assay to identify small molecule antagonists of the thyrotropin-releasing hormone receptor (TRHR) signaling pathway (AID 1346877; active = well fitted inhibition curve with a large enough effect in the repeat runs, not every such curve was filed as active; note: series mostly up to about 51 µM)
Summary of the method: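 In this cell-based calcium flux format, HEK293 cells expressing TRHR received test compound for 5 min before the agonist TRH (1 nM final). Dye loading lasted 2 h at 37 °C.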

[18] = molecular target: Thyrotropin-releasing hormone receptor (Homo sapiens) (UniProt P34981); experiment: qHTS assay to identify small molecule agonists of the thyrotropin-releasing hormone receptor (TRHR) signaling pathway (AID 1346891; calls by dose curve; note: series mostly up to about 58 µM)
Summary of the method: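 HEK293 cells expressing TRHR plated 18 h at 37 C/5% CO2, calcium dye-loaded 2 h at 37 C, then compound added (agonist mode); kinetic calcium fluorescence read 3 min at 1 s intervals; 15 concentrations in triplicate.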

[19] = qHTS assay to identify small molecule agonists of the progesterone receptor (PR) signaling pathway - cell viability counter screen (AID 1346799; calls by dose curve; note: nearly all actives have a fitted effect of over 45% in size)
Summary of the method: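 Counter screen in the PR-UAS-bla HEK293T wells (2% charcoal-stripped FBS, 16 h compound exposure at 37 C) after the bla read. CellTiter-Glo added, 30 min at room temperature, luminescence read as cell viability.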
% is set by controls: 0 for no effect and ±100 for the full control effect.

Chain of Estrogen receptor (Homo sapiens) (P03372 whole entry, looked up): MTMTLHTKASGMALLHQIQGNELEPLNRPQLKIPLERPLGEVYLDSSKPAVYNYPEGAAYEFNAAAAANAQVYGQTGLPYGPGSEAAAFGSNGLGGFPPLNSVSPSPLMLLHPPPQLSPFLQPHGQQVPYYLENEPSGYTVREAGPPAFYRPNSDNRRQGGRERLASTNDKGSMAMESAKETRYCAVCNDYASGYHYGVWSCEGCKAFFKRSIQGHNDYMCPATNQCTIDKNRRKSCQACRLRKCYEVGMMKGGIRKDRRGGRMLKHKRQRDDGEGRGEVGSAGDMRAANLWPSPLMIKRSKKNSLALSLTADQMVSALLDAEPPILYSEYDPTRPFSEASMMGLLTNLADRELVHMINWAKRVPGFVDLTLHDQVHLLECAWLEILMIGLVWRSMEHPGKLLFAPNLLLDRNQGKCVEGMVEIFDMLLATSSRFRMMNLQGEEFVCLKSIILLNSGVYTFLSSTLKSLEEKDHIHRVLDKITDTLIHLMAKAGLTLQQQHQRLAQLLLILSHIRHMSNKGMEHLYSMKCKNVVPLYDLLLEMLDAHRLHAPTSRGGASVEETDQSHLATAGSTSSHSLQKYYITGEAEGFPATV
Chain of Thyrotropin receptor (Homo sapiens) (P16473 whole entry, looked up): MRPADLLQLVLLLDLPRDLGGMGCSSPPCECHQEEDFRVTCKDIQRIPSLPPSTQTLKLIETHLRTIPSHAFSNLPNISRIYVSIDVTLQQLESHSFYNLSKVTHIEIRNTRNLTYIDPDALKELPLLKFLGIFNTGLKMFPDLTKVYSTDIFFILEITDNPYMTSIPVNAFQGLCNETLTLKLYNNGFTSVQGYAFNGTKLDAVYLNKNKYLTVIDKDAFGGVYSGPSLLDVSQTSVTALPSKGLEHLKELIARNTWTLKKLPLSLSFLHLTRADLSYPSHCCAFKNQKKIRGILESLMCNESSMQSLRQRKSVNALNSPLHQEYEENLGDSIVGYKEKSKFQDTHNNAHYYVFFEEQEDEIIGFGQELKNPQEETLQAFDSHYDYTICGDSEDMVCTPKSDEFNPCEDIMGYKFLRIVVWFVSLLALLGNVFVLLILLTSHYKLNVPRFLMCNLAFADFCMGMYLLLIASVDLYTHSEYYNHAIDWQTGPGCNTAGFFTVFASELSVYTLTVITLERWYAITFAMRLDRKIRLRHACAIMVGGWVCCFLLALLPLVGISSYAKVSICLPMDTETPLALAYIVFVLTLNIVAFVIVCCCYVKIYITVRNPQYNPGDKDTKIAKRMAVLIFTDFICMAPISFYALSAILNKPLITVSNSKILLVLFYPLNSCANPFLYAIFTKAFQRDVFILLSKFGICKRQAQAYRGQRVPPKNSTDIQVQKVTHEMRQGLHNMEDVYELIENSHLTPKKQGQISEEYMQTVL
Chain of Estrogen receptor beta (Homo sapiens) (Q92731 whole entry, looked up): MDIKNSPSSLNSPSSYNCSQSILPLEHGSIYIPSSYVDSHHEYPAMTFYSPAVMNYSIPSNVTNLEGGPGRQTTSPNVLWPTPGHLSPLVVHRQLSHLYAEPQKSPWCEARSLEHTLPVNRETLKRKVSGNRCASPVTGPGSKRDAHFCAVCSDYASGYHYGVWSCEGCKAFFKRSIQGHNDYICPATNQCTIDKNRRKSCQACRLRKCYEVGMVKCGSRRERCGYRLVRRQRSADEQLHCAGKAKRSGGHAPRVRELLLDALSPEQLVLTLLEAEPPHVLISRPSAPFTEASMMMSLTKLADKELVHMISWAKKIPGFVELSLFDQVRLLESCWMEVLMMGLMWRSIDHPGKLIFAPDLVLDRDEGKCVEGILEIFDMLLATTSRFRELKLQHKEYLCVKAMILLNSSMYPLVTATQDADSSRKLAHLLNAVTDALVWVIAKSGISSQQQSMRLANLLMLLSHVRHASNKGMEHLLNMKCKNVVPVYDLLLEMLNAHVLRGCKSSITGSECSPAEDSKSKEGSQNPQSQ
Chain of Progesterone receptor (Homo sapiens) (P06401 whole entry, looked up): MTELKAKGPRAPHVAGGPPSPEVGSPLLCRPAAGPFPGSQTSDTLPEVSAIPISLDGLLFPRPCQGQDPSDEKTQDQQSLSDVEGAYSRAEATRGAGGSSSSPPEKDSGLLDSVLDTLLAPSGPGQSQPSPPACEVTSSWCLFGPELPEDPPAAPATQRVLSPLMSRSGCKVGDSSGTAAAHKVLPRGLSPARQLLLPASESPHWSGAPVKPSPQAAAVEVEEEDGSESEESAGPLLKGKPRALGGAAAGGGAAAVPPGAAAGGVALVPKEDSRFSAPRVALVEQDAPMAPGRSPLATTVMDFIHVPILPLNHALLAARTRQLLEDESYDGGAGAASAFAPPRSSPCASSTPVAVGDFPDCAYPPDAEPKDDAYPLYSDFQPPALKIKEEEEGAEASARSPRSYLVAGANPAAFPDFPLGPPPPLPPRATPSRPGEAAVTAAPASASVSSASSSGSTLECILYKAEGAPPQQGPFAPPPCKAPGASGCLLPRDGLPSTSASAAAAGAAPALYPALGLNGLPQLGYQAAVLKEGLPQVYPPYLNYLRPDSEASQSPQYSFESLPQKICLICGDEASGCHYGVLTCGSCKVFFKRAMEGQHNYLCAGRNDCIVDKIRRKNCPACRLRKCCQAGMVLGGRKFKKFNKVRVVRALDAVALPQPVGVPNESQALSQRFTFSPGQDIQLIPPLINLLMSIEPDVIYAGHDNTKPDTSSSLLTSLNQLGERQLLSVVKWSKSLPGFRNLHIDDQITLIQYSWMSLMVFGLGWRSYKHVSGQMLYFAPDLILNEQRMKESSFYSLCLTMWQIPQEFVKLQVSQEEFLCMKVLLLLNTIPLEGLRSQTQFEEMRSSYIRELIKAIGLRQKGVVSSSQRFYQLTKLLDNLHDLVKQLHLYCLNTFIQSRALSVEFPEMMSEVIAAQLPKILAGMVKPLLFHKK
Chain of Thyrotropin-releasing hormone receptor (Homo sapiens) (P34981 whole entry, looked up): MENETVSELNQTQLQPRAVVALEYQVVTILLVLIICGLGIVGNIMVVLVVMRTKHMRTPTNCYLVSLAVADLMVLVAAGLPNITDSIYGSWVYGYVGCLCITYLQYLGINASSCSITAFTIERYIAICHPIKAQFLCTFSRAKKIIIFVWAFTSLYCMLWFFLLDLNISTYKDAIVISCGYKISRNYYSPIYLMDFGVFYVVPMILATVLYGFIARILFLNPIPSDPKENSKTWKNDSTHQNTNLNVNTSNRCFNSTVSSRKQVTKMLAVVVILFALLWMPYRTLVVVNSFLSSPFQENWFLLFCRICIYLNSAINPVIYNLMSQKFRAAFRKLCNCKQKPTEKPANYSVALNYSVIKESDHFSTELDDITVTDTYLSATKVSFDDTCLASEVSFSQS

C=CC(=O)O
inactive: Potency [1] | Potency [2] | Potency [3] | Potency [4] | Potency [5] | Potency [6] | Potency [7] | Potency [8] | Potency [9] | Potency [10] | Potency [11] | outcome [12] | Potency [13] | Potency [14] | Potency [15]

SCCc1cnccn1
inactive: Potency [1] | Potency [2] | Potency [3] | Potency [16] | Potency [5] | Potency [6] | Potency [7] | Potency [9] | Potency [13] | Potency [14] | outcome [17] | outcome [18] | Potency [15]
active: Potency [11] 30.6 µM

CCCCCCOC(=O)CCCCC
inactive: Potency [1] | Potency [2] | Potency [3] | Potency [4] | Potency [16] | Potency [6] | Potency [8] | Potency [9] | Potency [11] | Potency [19] | outcome [12] | Potency [13] | Potency [14] | outcome [17] | outcome [18] | Potency [15]

CCCCCCCCCCCCCOC(=O)CCSCCC(=O)OCCCCCCCCCCCCC
active: Potency [9] 0.644 µM
inactive: activation [1] -0.464% [at 19 µM] | activity, negative = inhibition [2] -0.0397% [at 19 µM] | activity change, negative = cytotoxicity [3] -0.499% [at 19 µM] | activity change, negative = cytotoxicity [4] 4.18% [at 19 µM] | activity change, negative = cytotoxicity [16] 3.4% [at 19 µM] | cAMP activity change [6] -3.33% [at 18.9 µM, stronger effect = higher value] | activity change, negative = inhibition [7] -0.382% [at 19 µM] | activity change, negative = cytotoxicity [8] -1.3% [at 19 µM] | activity change, negative = inhibition [10] 5.83% [at 18.9 µM] | activity change, negative = cytotoxicity [11] -8.45% [at 18.9 µM] | activity change, negative = cytotoxicity [19] 36.2% [at 19 µM] | viability change, negative = cytotoxic [12] 16.1% [at 15.8 µM] | activation [14] 1.33% [at 15.8 µM] | activity, negative = inhibition [17] 4.46% [at 10.5 µM] | activation [18] 0.934% [at 11.8 µM] | activity change, negative = cytotoxicity [15] -0.253% [at 19 µM]

O=C(Nc1ccc(C(=O)O)c(O)c1)c1ccccc1
inactive: Potency [1] | Potency [2] | Potency [3] | Potency [4] | Potency [5] | Potency [6] | Potency [7] | Potency [8] | Potency [9] | Potency [10] | Potency [11] | Potency [19] | outcome [12] | Potency [13] | Potency [14] | outcome [17] | Potency [15]

O=CNNC=O
inactive: Potency [1] | Potency [2] | Potency [3] | Potency [4] | Potency [16] | Potency [5] | Potency [6] | Potency [9] | Potency [10] | Potency [19] | outcome [12] | Potency [13] | Potency [14] | outcome [17] | outcome [18] | Potency [15]

O=c1[nH][nH]c(=O)c2cc([N+](=O)[O-])ccc12
inactive: Potency [1] | Potency [2] | Potency [3] | Potency [4] | Potency [16] | Potency [5] | Potency [6] | Potency [9] | Potency [10] | Potency [19] | Potency [13] | Potency [14] | outcome [17] | outcome [18] | Potency [15]

CCOC(=O)C(C)O (stereo not drawn)
inactive: Potency [1] | Potency [2] | Potency [3] | Potency [4] | Potency [5] | Potency [8] | Potency [10] | Potency [11] | Potency [19] | outcome [12] | Potency [13] | Potency [14] | Potency [15]
